From ChEMBL document CHEMBL3988442, “University of Dundee, Small-Polar-MMV Screening Library” (2021) come the findings set out here.

The target of experiment [1] is Protein translocase subunit SecA (Escherichia coli (strain K12)) (UniProt P10408). The experiment is described as follows: Assay to Identify E. coli SecA ATPase Inhibitors. Also noted: scale not given: direction of the effect not stated beside the values. It is filed as functional. Conditions: 30 µM.
The target in experiment [2] is T1, Ubiquitin-activating enzyme e1, putative (Leishmania donovani (strain BPK282A1)) (UniProt E9BSI1).
T1 sequence (whole entry): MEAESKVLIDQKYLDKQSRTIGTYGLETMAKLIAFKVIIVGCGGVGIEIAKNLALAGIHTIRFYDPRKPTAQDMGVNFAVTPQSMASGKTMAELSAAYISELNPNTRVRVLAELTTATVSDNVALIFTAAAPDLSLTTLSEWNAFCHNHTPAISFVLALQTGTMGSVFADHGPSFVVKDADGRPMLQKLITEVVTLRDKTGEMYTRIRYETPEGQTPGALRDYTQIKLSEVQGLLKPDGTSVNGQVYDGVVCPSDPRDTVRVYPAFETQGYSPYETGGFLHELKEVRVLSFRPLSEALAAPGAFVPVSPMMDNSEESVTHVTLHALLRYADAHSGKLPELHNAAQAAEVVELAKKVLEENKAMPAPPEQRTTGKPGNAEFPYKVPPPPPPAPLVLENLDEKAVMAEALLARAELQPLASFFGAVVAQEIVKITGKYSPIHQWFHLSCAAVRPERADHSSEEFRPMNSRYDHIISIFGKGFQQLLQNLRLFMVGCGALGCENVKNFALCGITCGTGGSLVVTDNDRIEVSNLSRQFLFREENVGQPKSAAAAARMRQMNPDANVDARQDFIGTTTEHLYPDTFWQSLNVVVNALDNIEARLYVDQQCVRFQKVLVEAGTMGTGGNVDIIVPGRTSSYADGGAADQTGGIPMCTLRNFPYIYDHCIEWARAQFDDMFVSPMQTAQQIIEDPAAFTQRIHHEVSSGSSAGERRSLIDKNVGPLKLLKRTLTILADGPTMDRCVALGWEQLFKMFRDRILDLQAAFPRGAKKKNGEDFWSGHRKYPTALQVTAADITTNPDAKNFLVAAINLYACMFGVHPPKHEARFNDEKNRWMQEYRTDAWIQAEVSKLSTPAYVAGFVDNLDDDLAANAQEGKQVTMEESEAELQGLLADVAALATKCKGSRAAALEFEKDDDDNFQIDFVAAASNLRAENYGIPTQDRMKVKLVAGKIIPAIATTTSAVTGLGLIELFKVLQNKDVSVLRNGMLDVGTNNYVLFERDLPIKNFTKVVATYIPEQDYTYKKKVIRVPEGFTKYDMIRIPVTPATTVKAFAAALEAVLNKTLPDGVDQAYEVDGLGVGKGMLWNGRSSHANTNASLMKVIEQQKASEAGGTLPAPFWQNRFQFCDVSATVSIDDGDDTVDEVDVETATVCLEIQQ
Put plainly: Leishmania donovani Ubiquitin Activating Enzyme (LdE1). The class given is functional. Also noted: scale not given: direction of the effect not stated beside the values. Conditions: 30 µM.

In experiment [3] the target is AMP-activated protein kinase, AMPK (Homo sapiens) (UniProt P54646+O43741+P54619+Q9UGJ0+Q9Y478+Q13131+Q9UGI9). Put plainly: AMP-dependent Kinase enzyme assay. An in vitro enzyme assay that detects ADP turnover that is directly proportional to AMPK activity. This uses naive AMPK that is activated during the assay with MK-8722. Conditions: 30 µM. Also noted: scale not given: direction of the effect not stated beside the values. The class given is functional.

Experiment [4] has as its target Sialic acid-binding Ig-like lectin 9 (Homo sapiens) (UniProt Q9Y336). The experiment is described as follows: Hs-Siglec9 ALPHAscreen SOP 20170721. On the set-up: scale not given: direction of the effect not stated beside the values. Conditions: 10 µM. A general note: Alpha assays give light when donor and acceptor beads are brought close together.
The next experiment deals with Trypanosoma cruzi. The experiment is described as follows: Trypanosoma cruzi phosphomannomutase and mannose-1-phosphate guanylyltransferase assay. It is filed as functional. Also noted: scale not given: direction of the effect not stated beside the values. Conditions: 10 µM.
Experiment [5] has as its target T2, Arginase-2, mitochondrial (Homo sapiens) (UniProt P78540).
T2 sequence (whole entry): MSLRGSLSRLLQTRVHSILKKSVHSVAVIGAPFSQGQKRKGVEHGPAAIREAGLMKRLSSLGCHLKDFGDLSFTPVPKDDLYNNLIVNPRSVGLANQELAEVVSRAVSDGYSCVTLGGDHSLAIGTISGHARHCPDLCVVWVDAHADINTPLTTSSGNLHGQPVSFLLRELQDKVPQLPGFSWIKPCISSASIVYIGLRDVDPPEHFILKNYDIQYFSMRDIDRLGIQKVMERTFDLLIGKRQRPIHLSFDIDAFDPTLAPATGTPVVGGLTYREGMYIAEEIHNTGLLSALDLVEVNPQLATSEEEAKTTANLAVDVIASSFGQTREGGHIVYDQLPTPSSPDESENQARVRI
The experiment is described as follows: in vitro enzyme assay to detect the production of urea directly proportional to the activity of Arginase II. Also noted: scale not given: in the data most compounds retested in dose-response had high values. It is filed as functional.

In experiment [6] the target is T3, Proteasome subunit beta (Trypanosoma cruzi) (UniProt O96673).
T3 sequence (whole entry): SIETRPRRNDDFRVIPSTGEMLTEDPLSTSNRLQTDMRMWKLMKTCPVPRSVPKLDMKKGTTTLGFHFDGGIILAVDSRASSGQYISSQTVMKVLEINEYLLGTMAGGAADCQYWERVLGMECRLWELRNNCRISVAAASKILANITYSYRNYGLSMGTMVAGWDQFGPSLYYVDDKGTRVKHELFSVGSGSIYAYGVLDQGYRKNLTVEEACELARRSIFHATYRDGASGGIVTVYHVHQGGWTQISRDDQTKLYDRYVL
The experiment is described as follows: Trypanosoma cruzi proteasome chymotrypsin-like activity (TcProtChymo) assay. The class given is functional. Also noted: scale not given: in the data most compounds retested in dose-response had high values. Conditions: 9.37 µM.

For the next experiment, the species on record is Homo sapiens. Put plainly: To identify inhibition of the IFN signalling (Jak-Stat) pathway via expression of an eGFP reporter gene under the control of an IFN-stimulated response element (ISRE) containing MxA promoter. The class given is functional. Also noted: scale not given: direction of the effect not stated beside the values. Conditions: 30 µM. (In general: A reporter such as luciferase makes a cellular process visible.)

In experiment [7] the target is T4, Tyrosyl-tRNA synthetase, putative (Trypanosoma cruzi (strain CL Brener)) (UniProt Q4DSP6).
T4 sequence (whole entry): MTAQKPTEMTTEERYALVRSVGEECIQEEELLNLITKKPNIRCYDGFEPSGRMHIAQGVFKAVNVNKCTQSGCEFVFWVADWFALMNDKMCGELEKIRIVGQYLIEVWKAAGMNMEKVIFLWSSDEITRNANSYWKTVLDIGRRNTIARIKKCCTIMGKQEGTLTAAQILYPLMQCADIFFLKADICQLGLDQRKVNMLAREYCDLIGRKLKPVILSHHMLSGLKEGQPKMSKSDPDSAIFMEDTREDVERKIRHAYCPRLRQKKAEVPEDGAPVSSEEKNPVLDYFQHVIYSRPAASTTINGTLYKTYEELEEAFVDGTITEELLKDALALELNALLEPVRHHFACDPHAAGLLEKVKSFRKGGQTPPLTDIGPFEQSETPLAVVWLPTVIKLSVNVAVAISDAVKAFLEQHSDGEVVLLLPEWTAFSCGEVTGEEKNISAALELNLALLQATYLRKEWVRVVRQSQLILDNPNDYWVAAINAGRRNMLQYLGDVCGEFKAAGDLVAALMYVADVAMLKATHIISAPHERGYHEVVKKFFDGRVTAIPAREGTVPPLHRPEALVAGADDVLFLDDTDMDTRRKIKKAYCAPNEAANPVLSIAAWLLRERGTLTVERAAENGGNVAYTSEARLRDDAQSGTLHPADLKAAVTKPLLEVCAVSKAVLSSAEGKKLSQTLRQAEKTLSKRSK
Put plainly: Trypanosoma cruzi tyrosyl tRNA synthetase (TcYRS) _High Tyrosine SOP. The class given is functional. Also noted: scale not given: in the data most compounds retested in dose-response had high values. Conditions: 30 µM.

Experiment [8] deals with T4, Tyrosyl-tRNA synthetase, putative (Trypanosoma cruzi (strain CL Brener)). Put plainly: Trypanosoma cruzi tyrosyl tRNA synthetase (TcYRS) SOP. The class given is functional. On the set-up: scale not given: direction of the effect not stated beside the values. The following applies: 30 µM.
Experiment [9] concerns the target Chromo domain-containing protein 1 (Saccharomyces cerevisiae (strain ATCC 204508 / S288c) (Baker's yeast)) (UniProt P32657). Put plainly: ScCHD-1 Enzyme Inhibition Assay. The class given is functional. On the set-up: scale not given: in the data most compounds retested in dose-response had high values. The following applies: 30 µM.
Experiment [10] has as its target T5, Methionyl-tRNA synthetase, putative (Leishmania donovani (strain BPK282A1)) (UniProt E9BF75).
T5 sequence (whole entry): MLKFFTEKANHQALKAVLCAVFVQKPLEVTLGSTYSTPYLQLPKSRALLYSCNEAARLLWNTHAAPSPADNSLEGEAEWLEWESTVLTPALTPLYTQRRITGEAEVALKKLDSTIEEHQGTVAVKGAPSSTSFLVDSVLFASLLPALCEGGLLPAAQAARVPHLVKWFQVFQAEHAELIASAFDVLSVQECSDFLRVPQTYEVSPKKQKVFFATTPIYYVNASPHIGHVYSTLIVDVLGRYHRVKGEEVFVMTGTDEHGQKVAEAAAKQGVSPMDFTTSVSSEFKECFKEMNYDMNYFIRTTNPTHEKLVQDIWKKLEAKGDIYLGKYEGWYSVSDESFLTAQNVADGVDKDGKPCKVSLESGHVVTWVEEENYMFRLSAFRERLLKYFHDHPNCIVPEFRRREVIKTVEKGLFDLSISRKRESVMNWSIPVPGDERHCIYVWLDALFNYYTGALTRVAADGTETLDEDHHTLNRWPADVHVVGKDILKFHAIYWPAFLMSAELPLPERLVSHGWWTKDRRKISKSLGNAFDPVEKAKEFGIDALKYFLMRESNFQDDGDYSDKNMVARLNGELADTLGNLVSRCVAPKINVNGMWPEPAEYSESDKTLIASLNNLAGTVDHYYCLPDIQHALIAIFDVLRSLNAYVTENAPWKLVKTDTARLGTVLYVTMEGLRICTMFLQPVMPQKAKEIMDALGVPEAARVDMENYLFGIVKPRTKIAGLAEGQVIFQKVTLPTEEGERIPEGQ
Put plainly: Leishmania donovani Methionine tRNA synthetase (LdMetRS):v7. Dose response assay. The class given is functional. Also noted: conc 80 nM, time 150 minutes.

Structures are written as SMILES. For some assays here: Measured potencies and affinities stand elsewhere.

Chain of Protein translocase subunit SecA (Escherichia coli (strain K12)) (P10408 whole entry): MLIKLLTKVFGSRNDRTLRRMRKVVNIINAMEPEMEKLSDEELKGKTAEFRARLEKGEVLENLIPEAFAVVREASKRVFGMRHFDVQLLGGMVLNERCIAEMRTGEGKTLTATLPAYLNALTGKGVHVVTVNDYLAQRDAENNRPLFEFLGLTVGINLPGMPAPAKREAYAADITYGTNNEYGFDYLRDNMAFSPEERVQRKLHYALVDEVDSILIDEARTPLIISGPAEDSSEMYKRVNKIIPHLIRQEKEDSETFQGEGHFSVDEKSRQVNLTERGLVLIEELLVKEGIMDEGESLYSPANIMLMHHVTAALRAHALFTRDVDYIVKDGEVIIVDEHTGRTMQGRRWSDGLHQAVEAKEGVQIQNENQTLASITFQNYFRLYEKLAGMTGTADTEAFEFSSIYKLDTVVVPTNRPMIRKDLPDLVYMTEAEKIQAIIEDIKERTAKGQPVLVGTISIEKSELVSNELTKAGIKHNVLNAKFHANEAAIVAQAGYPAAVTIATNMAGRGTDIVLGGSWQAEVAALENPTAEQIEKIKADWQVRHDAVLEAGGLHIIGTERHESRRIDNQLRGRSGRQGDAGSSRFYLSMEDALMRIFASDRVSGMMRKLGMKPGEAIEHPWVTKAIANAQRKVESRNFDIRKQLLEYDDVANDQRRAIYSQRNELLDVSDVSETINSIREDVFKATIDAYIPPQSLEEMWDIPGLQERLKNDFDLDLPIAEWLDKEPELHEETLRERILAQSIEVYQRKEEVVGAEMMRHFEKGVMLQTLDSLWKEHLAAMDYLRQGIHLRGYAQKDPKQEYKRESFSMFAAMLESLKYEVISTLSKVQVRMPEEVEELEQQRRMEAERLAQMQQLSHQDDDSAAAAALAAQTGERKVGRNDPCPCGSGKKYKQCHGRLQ
Chain of Chromo domain-containing protein 1 (Saccharomyces cerevisiae (strain ATCC 204508 / S288c) (Baker's yeast)) (P32657 whole entry, the tested form may be a part): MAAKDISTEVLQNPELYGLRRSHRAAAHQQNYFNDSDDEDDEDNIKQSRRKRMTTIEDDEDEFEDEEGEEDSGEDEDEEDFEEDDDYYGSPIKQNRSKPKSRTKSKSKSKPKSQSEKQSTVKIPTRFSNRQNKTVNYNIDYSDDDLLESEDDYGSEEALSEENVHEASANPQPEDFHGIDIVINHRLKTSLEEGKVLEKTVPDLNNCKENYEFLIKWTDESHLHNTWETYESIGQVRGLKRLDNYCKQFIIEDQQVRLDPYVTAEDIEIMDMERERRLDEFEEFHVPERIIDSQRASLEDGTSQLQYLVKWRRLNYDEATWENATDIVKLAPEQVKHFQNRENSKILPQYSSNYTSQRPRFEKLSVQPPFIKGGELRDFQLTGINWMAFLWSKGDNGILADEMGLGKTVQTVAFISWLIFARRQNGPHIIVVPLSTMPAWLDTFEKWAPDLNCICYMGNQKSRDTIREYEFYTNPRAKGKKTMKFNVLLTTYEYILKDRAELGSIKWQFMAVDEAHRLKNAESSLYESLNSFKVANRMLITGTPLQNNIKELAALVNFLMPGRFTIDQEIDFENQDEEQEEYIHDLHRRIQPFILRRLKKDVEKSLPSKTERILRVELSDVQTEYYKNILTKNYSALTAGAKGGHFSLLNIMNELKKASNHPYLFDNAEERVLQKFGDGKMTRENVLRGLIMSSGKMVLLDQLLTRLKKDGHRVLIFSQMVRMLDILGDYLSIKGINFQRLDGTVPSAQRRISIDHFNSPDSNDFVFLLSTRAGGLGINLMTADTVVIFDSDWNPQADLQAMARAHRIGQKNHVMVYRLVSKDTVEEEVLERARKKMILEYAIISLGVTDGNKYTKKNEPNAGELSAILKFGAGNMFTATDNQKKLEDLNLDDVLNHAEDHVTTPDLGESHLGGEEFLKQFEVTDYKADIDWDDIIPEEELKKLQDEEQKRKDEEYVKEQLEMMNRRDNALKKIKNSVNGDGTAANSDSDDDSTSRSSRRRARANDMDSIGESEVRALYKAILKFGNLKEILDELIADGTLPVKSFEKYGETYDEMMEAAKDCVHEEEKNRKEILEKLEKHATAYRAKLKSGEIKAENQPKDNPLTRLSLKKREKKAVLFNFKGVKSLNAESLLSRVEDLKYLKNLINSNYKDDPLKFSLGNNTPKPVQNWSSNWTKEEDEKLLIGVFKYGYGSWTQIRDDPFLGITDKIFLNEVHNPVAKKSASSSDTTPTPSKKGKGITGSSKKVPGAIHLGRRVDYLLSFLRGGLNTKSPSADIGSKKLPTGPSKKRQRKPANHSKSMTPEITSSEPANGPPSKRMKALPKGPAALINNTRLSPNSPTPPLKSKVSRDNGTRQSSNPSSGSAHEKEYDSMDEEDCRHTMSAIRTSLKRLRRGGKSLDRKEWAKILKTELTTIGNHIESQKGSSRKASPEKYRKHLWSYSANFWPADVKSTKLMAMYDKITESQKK
Chain of Sialic acid-binding Ig-like lectin 9 (Homo sapiens) (Q9Y336 whole entry): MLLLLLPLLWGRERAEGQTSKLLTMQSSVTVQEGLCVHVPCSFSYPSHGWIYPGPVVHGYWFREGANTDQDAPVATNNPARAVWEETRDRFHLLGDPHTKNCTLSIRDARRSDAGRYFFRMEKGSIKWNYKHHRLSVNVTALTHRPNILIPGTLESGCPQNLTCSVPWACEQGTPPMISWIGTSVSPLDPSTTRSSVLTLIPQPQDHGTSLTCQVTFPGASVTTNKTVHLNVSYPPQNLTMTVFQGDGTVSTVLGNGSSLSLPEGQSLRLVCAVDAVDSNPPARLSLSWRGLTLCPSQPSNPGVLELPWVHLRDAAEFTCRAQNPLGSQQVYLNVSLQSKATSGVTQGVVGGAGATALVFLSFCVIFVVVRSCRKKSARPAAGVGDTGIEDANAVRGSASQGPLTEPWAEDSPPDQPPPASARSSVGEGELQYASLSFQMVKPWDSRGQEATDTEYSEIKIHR

Turning to `Cc1nc(C2CCCN2C(=O)CNS(C)(=O)=O)no1` (stereo not given), the Percent Effect is -2.65% in experiment [1]; 5.33% in experiment [2]; -7.92% in experiment [3]; -1.69% in experiment [4]; -0.876% in the experiment with Trypanosoma cruzi; -12.4% in [5] (30 µM). Further, the Percent Effect is 0% in experiment [5] (33.3 µM); 10.5% in experiment [6]; 5.88% in the experiment filed under Homo sapiens; 7.1% in experiment [7]; 18.5% in experiment [8]; -12.8% in [9].

For the molecule `N#CC1CCCN(c2nc(-c3ccccc3)nc3c2CCNCC3)C1` (stereo not given), the PXC50 in experiment [10] (MAX_EFFECT 13.59649123) and in experiment [10] (MAX_EFFECT 23.4375) was under 4 throughout. Also, the Percent Effect in [1] is -2.62%; in [2], -5.48%; in [3], -0.435%; in experiment [4], 0.626%; in the experiment on Trypanosoma cruzi, -4.17%; in experiment [5] (33.3 µM), 2%. The Percent Effect was 11.2% in [6]; 2.12% in the experiment listed under Homo sapiens; 4.17% in [7]; 3.7% in experiment [8]; 9.39% in experiment [9].

With `CCn1cnnc1CNc1nc(C)nc2scc(CC(C)C)c12`, the PXC50 in experiment [10] (MAX_EFFECT 12.79373368) and in [10] (MAX_EFFECT 13.05483029) was under 4 in each case. Besides, the Percent Effect in experiment [3] is -1.1%.

For the molecule `Cn1cc(CC2CCN(C(=O)NCCc3cccc(O)c3)C2)cn1` (stereo not given), the Percent Effect in [1] was -1.93%; in experiment [2], 0%; in experiment [3] it was 11.8%; in [4] it was 1.28%; in the experiment on Trypanosoma cruzi, -3.8%; in experiment [5] (30 µM) it was 5.95%. For the same molecule, the Percent Effect was -2.37% in [5] (33.3 µM); 11% in experiment [6]; -12% in the experiment filed under Homo sapiens; 5.32% in [7]; 7.79% in experiment [8]; -2.6% in experiment [9].

Regarding `CN(Cc1ccccn1)C(=O)[C@]12COC[C@H]1CN(Cc1cnn(C)c1)C2`, the Percent Effect in experiment [1] is -1.75%; in experiment [2] it was 2.67%; in experiment [3], 0.223%; in [4], 6.55%; in the experiment on Trypanosoma cruzi, 1.16%; in experiment [5] (30 µM), 5.95%. The Percent Effect was -52.5% in experiment [5] (33.3 µM); 3.93% in experiment [6]; -7.69% in the experiment listed under Homo sapiens; 2.08% in experiment [7]; 7.5% in [8]; -8.12% in [9].

As for `FC1(F)CCN(Cc2ccccn2)CC12CCN(c1cccnc1)C2` (stereo not given), the PXC50 in experiment [10] (MAX_EFFECT 3.800475059) and in experiment [10] (MAX_EFFECT 6.161971831) was under 4 each time. For the same molecule, the Percent Effect in experiment [1] is -7.19%; in experiment [2], 2.7%; in experiment [3] it was 114%; in [4], -3.38%; in the experiment with Trypanosoma cruzi, -1.86%; in experiment [5] (33.3 µM), 2.87%. Also, the Percent Effect in experiment [6] was 0.369%; in the experiment listed under Homo sapiens, 49.7%; in experiment [7] it was -3.24%; in experiment [8], -2.56%; in experiment [9], -1.38%.
